Screens as filed in PubChem.
Tg IFNy HTS: T. gondii growth inhibition with IFN-gamma, primary screen, cell-based. actives 3.8% (n = 69,000). AID 1259416, 2018. Toxoplasma gondii growth in IFN-gamma-treated host cells; active compounds read low. activity change, negative = inhibition, % (test concentration not listed); in the data active = activity change below about -70%, passing the limit was not always enough;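 note: host cells are HeLa cells infected with Toxoplasma gondii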
The depositor's hits bear a star; ! = repeats disagree. The entries come from a sample that favours hits as a whole.

SMILES	Tg IFNy HTS
O=C(CCN1CCCCO1)N1CC(Oc2ccccc2F)C1	3
COc1cccc(OC)c1C(O)c1nc(-c2ccncc2)cc2ncccc12 (centres undefined)	18
CC(=O)N1CCc2ncc(CNC(=O)CC3CC3)n2CC1	-21
CC[C@@]1(C2O[C@@H](C3O[C@@](O)(CO)[C@H](C)C[C@@H]3C)C[C@@H]2C)CC[C@H]([C@]2(C)CC[C@]3(C[C@H](O)[C@@H](C)[C@@H]([C@@H](C)[C@@H](OC)[C@H](C)C(=O)O)O3)O2)O1 (some centres undefined)	-80*
COc1ccccc1NC(=O)CCn1cnc(-c2ccccc2)c1-c1nccn1C	5
CC[N+](CC)(CC)CCC(O)(c1ccccc1)C1CCCCC1 (centres undefined)	22
CS(=O)(=O)Nc1nc(CC(=O)O)cs1	-10
COC(=O)c1cc(CN(C)C(C)c2nc(C)sc2C)cs1 (centres undefined)	2
O=C(c1cccc(Cl)c1)N1CCN2C[C@H](OCC3CC3)C[C@@H]2C1	1
CCCCCC(=O)O[C@]1(C(C)=O)CC[C@H]2[C@@H]3CCC4=CC(=O)CC[C@]4(C)[C@H]3CC[C@@]21C	-57
Cc1nc(-c2ccc(Cl)cc2)sc1CCNC(=O)c1ccccc1F	-34
CCc1nn(C)c(Cl)c1CN1CCCC(OCc2ccccn2)C1 (centres undefined)	8
COc1ccccc1CNC(=O)c1c(O)c2cccnc2n(-c2ccc(F)cc2)c1=O	-74*
Cc1ccc(OCC(=O)N2CCC3(CC2)COc2ccccc2S(=O)(=O)N(C)C3)cc1	-5
COc1ccc(OC)c(CNC(=O)Cn2ncc3c(N4CCC(C)CC4)ncnc32)c1	261
CCC(C)NC(=O)c1nc(Nc2cccc(C)c2)c2ccccc2n1 (centres undefined)	-50
Cc1ccoc1C(=O)N1CCOCC1c1csc(-c2ccccc2)n1 (centres undefined)	-28
CC(=O)O[C@H]1C(=O)[C@@]2(C)C([C@H](OC(=O)c3ccccc3)[C@]3(O)C[C@H](OC(=O)[C@H](O)[C@@H](NC(=O)c4ccccc4)c4ccccc4)C(C)=C1C3(C)C)[C@]1(OC(C)=O)CO[C@@H]1C[C@@H]2O (some centres undefined)	-79*
Cc1ccccc1C(=O)NN1C(=O)c2ccccc2C1=O	-31
CCC(=O)N(Cc1ccc(C)cc1)Cc1cc2cccc(C)c2n2nnnc12	34
Cc1nc(-c2ccc(F)cc2)sc1CCNC(=O)C(=O)Nc1ccc2c(c1)OCO2	-72*
COCCN1C(=O)CCc2cc(NC(=O)C3CC3)ccc21	45
c1ncn(Cc2cn3c(n2)CN(Cc2ccoc2)CC3)n1	11
CNCC[C@@H](Oc1ccccc1C)c1ccccc1	16
CCn1cc(-c2ccnc3[nH]c(-c4cccc(CN(C)C)c4)cc23)c(-c2ccc(NC(=O)N(C)C)cc2)n1	-82*
SMILES	Tg IFNy HTS
Cc1nc(CCC(=O)N2CCC(=O)N(CC3CC3)C(C(C)C)C2)n[nH]1 (centres undefined)	9
c1ccc(-n2ncnc2-c2csc(-c3ccncc3)n2)cc1	-93*
Cc1cc(C(=O)N2C[C@@H]3COC[C@@]3(CN3CCOCC3)C2)sc1C	-33
CCn1c(-c2cc(NC(=O)c3cnccn3)n[nH]2)cc2ccccc21	78
CN1CCc2ccccc2Cc2[nH]c3ccccc3c2CC1	7
CC1(C)Oc2ccc3ccc(=O)oc3c2C(N2CCCCC2)C1O (centres undefined)	-8
CSc1nc(Cl)c(-c2ccccc2)c(N2CCN(C(=O)C3CCCO3)CC2)n1 (centres undefined)	-35
CCOc1ccc(S(=O)(=O)c2ccc(Cl)cc2)cc1	16
Cc1cccc(CN2C[C@H]3[C@H](C(=O)N4CCOCC4)CCS(=O)(=O)[C@H]3C2)c1	-1
c1csc(-c2nc(N3CCCCC3)no2)c1	21
COCCc1ncc(-c2nccn2-c2ccc(C)cc2Cl)cn1	-1
O=C(Nc1ccc(-c2nc(-c3ccccc3)co2)cc1)Nc1cccc(C(F)(F)F)c1	-51
CCOCC(=O)N1CCC2(CCC(=O)N2CCN2CCCC2)CC1	-89*
COc1cc(C(=O)ON=C2C3CC4CC(C3)CC2C4)cc(OC)c1OC	-106*
CC(C)CN(Cc1ccsc1)C(=O)c1coc(CN2CCOCC2)c1	1
COc1c(F)ccc(C(=O)N2C[C@H](N)C[C@H]2C(=O)NC(C)C)c1F	6
Cc1ccc(NC(=O)c2c(O)c3cccnc3n(-c3cccc(F)c3)c2=O)cc1	54
CCCn1cnc(NC(=O)C(C)n2nc(C)cc2C)n1 (centres undefined)	10
COc1ccc(-c2cc(C3CCN(C(C)=O)CC3)ccn2)cc1	74
C=CCOC1C2CCC1N(S(=O)(=O)c1ccccc1)C2 (centres undefined)	-4
CN(Cc1cccnc1)C1CCN(C(=O)c2cccnc2)C(C(=O)O)C1 (centres undefined)	-5
CCCN(CCC)S(=O)(=O)c1ccc(C(=O)SCC(=O)OCC)cc1	38
CCCCc1ncc([C@@H]2C[C@H](NC(C)=O)C[C@H](CC(C)C)O2)[nH]1	-2
CCN1CCOCC2(CCCN(C(=O)c3cn(C)cn3)C2)C1 (centres undefined)	-63
Cc1cnn(Cc2nc(-c3ccc(NC(=O)c4cc(F)ccc4Cl)cc3)oc2C)c1	-89*
SMILES	Tg IFNy HTS
COc1nc(Nc2ccccc2)nc(OC)n1	-116*
Cc1cc(NC(=O)c2ccccc2)no1	79
COc1cccc(CN(C(=O)c2ccc(C)cc2)C2(C(=O)NCc3ccccc3)CCN(C(C)=O)CC2)c1OC	-93*
Cc1cc(C)c(N(Cc2ccccc2)S(=O)(=O)c2ccc(OCCNC(=O)c3cc4ccccc4o3)cc2)c(C(=O)NO)c1	-72*!
Cc1ccc(CNC(=O)c2ccc(-c3nc(CN4CCN(c5ccccc5)CC4)c(C)o3)cc2)o1	65
Cc1ccc(-c2cc(O)c3c(c2)CN(C(=O)CCCn2cncn2)CCO3)cc1	-76*
O=c1c(CN2CCCCCC2c2cc(-c3ccc(F)cc3)no2)coc2ccccc12 (centres undefined)	34
O=C(CCN1CCCO1)N1CCOc2c(O)cc(-c3cccnc3)cc2C1	5
COC1COC2(CCCN(C(=O)c3ccoc3)C2)C1 (centres undefined)	-33
Cc1csc(SCC(=O)N2CCc3c(cc(-c4cccc(Cl)c4)c(=O)n3CC3CC3)C2)n1	-30
O=C(CCC1Nc2c3ccccc3nc(=S)n2C1=O)N1CCC(Cc2ccccc2)CC1 (centres undefined)	12
Cc1ccc(S(=O)(=O)Cc2nc(-c3ccc(C(=O)NCc4cccnc4)cc3)oc2C)cc1	-113*!
CN1C(=O)CCCC12CCCN(C(=O)c1cccc3cccnc13)C2 (centres undefined)	5
O=C(NC[C@@H]1CCNC[C@H]1O)c1ccc2c(c1)CCO2	10
Cc1nc(C)n(CC(C)C(=O)NC(C)(C)CN2CCCCC2C)n1 (centres undefined)	-48
Cc1onc(-c2ccccc2)c1CNC(=O)NC1CCN(C(=O)OCc2ccccc2)CC1	-82*
COc1ccc(C(NC(=O)c2cc(=O)n(C)c(=O)n2C)c2ccccc2)cc1 (centres undefined)	4
Cc1cc(C)c(Cn2cncn2)cc1CN1CCC2(CC1)CNC(=O)C2	-17
CN1CCC2(C=C(C(=O)NC3CC3)c3ccccc32)CC1	-3
CCc1ccc(NC(=O)N2CCC3(CC2)OC(C(=O)NCC(C)C)Cn2ccnc23)cc1 (centres undefined)	60
CSc1nc(N)nc(COc2ccccc2Cl)n1	47
COCCN1C(=O)CCc2cc(NS(=O)(=O)c3ccc(OC)c(OC)c3)ccc21	111
CCCNC(=O)[C@@H]1CCCC[C@@H]1C(=O)NCc1cc(C)oc1C(F)(F)F	5
COCCN1CCc2ncnc(-c3ccsc3)c2CC1	4
Cc1ccc(-c2nc(Cn3nnc(C(=O)NCc4ccc5c(c4)OCO5)c3C)c(C)o2)cc1	-45
O=C(O)c1ccccc1C1CCN(C(=O)CCCn2cncn2)C1 (centres undefined)	-36
CCCN(C)C[C@@H]1Oc2cc(/C=C/c3ccccc3)ccc2S(=O)(=O)N([C@@H](C)CO)C[C@H]1C	-91*
